Hits are enriched below; roughly 13% of the tested compounds scored in any of these assays.
HCV inhibitor: inhibitors of hepatitis C virus infection; Huh7.5.1 HCVcc-Cre infection, luciferase reporter, 44 h; Potency, µM (top dose mostly 41.8 µM), for the others: top-dose activity change, negative = inhibition, usual class: inhibitors; hit rate 3.4% among 340,000; AID 651820; active = well fitted inhibition curve with a large enough effect; inconclusive = small, poorly fitted or top-dose-only effect, or another doubt; inactive = no such curve, though single readings can be large or run the other way; note: potency is the fitted concentration of half-maximal effect; % is set by controls: 0 for no effect and ±100 for the full control effect
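Cells (1,000/well) were plated 4 h before compound, then infected with HCVcc-Cre virus (~0.5 moi). After 44 h further culture, infection was read as luciferase luminescence following a 15 min substrate incubation at room temperature.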
Shiga toxin inh: inhibitors of Shiga toxin in Vero cells; inhibition, % at 38.7 µM; AID 2315; Vero cells, Shiga toxin protein synthesis inhibition reporter; hit rate 9.2% among 290,000; in the data active = inhibition mostly above about 28%, no sharp cut-off; inactive = mostly below about 43%; note: 0% is about no effect
FMDV inh: antivirals against foot and mouth disease virus. FMDV antiviral cell-based qHTS. Potency, µM (doses to about 57.9 µM), inactives show top-dose activity change, negative = inhibition, most hits filed as inhibitors. hit rate 1.2% among 410,000. AID 1159524; calls by dose curve; tested in HEK293T cells; note: read-out not given here; potency is the fitted concentration of half-maximal effect; % is set by controls: 0 for no effect and ±100 for the full control effect; nearly all actives have a fitted effect of over 45% in size
Marburg entry inh: blocks Marburg virus binding to or entry into cells; Marburg virus pseudotyped entry inhibition, cell reporter; AID 540276; Potency, µM (doses to about 37.8 µM), for the others: at the top dose activity change, negative = inhibition, hits mostly inhibitors; hit rate 1.8% among 300,000; calls by dose curve; tested in HEK293 cells; note: potency is the fitted concentration of half-maximal effect; % is set by controls: 0 for no effect and ±100 for the full control effect
LASV entry inh: blocks Lassa virus binding to or entry into cells; AID 540256; hit rate 1.2% among 300,000; Potency, µM (top dose mostly 37.9 µM), for inactives: at the top dose activity change, negative = inhibition, hits mostly inhibitors; Lassa virus pseudotype entry inhibition, cell reporter; calls by dose curve; tested in HEK293 cells; note: potency is the fitted concentration of half-maximal effect; % is set by controls: 0 for no effect and ±100 for the full control effect; nearly all actives have a fitted effect of over 50% in size
CHX counter: counter-screen for Shiga toxin inhibitors: cycloheximide protein synthesis inhibition; cell reporter, cycloheximide protein synthesis inhibition counterscreen; max response, %; hit rate 12% among 300,000; AID 2314; in the data active = max response mostly above about 13%, no sharp cut-off; inactive = mostly below about 14%; note: read at 38.3 µM for the half of the compounds with a filed dose; 0% is about no effect
* hit, by the source's call; ? = inconclusive; · = no result given; [ ] = another dose, or the depositor's remark.

SMILES	HCV inhibitor	Shiga toxin inh	FMDV inh	Marburg entry inh	LASV entry inh	CHX counter
COc1ccccc1NC(=O)N(Cc1ccco1)Cc1cc2cc(C)cc(C)c2[nH]c1=O	3.2µM*	9	?	?	?	-2
O=C(NCc1ccco1)c1ccc(CS(=O)(=O)Cc2ccc(Cl)cc2)o1	-19%	-1	-28%	23%	-14%	-4
N/C(=N\OC(=O)CC1CCCCC1)c1ccccn1	6%	39	·	2%	?	14
Cc1ccc(Cc2c(-c3ccccc3)nc3cc(C)ccn23)cc1	·	·	8%	·	·	·
CCN1CCN(c2cc(C)c3cc(NC(=O)c4cccs4)ccc3n2)CC1	?	86	15%	?	-52%	21*
COC(=O)c1ccc(NC(=O)CSc2nc(=O)cc(N)n2-c2ccccc2)cc1	0%	-3	-1%	·	·	-2
O=C(Nc1ccc2c(c1)OCO2)c1ccncc1	25%	18	47%	0%[46.1 µM]	6%	15
COc1ccc(OC(=O)CCCN2C(=O)c3ccccc3C2=O)cc1	15%	-10	3%	6%	?	-2
Cc1cccc(OCC(=O)N2CCN(c3nnc(-c4ccccc4)c4ccccc34)CC2)c1	?	-3	?	·	·	-1
CC(C)(C)NC(=O)c1cccnc1Sc1ccccc1	4%	-4	-2%	6%[46.1 µM]	0%[46.1 µM]	11
CCCc1cc(C(=O)Nc2c(C)nn(Cc3c(Cl)cccc3Cl)c2C)no1	·	·	-15%	?	4µM*	·
CCc1cccc(NC(=O)C2CCCN(S(=O)(=O)c3c(C)[nH]c(=O)[nH]c3=O)C2)c1 (stereo not drawn)	21%	-9	-22%	0%	-3%	-2
CCC(C)NS(=O)(=O)c1ccc(S(=O)(=O)N(CCc2ccc(OC)c(OC)c2)Cc2cccs2)cc1 (stereo not drawn)	11µM*	6	-26%	3.5µM*	?	-1
Cc1ccc(C)n1-c1ccc2c(c1)COC2=O	·	31	·	-4%	·	-1
C/C(=N\O)c1ccc2c3c([nH]c2c1)CCCC3	?	20*	24%	-2%	12%	65*
CCOC(=O)c1c(-n2c(C)cc(/C=C3/C(=O)NC(=O)N(CC)C3=O)c2C)sc2c1CCCC2	5%	·	?	-5%	-23%	·
c1ccc2oc(NC3=NCN(CC4CCCO4)CN3)nc2c1 (stereo not drawn)	1%	81*	49%	5%	?	29*
O=C(O)c1cccc(N2C(=O)C3CC=C(Cl)CC3C2=O)c1 (stereo not drawn)	6%	-5	5%	·	·	-4
COc1ccc(C(=O)NC(=S)NNC(=O)c2ccc(NC(=O)C(C)C)cc2)cc1	16µM*	17	-3%	?	?	-4
CN(Cc1ccco1)Cc1cc(-c2ccnc3cc(Cl)ccc23)ccc1O	·	·	-22%	·	·	·
CC(C(=O)OCc1nnc(-c2ccccc2)o1)N1C(=O)C2CCCCC2C1=O (stereo not drawn)	18%	70*	50%	·	·	37*
O=C(CCNC(=O)c1ccc([N+](=O)[O-])cc1)Nc1ccc(F)cc1	-2%	-8	-13%	5%[46.1 µM]	8%[46.1 µM]	-4
COc1ccc(-c2cn(CCc3c[nH]c4ccccc34)nn2)cc1	?	20	3%	·	·	7.4*
CCn1c(SCC(=O)c2ccc(F)cc2)nnc1-c1ccoc1C	-27%	40	21%	11%	17%	30*
CC(C)(C)c1ccc(-n2ncc3c2CCCC3NC(=O)CN2CCCC2=O)cc1 (stereo not drawn)	10µM*	-8	?	4%	?	2
SMILES	HCV inhibitor	Shiga toxin inh	FMDV inh	Marburg entry inh	LASV entry inh	CHX counter
CCOC(=O)c1sc(Nc2ccc(OCC)cc2)nc1C	-26%	35	19%	·	·	16
CCOC(=O)c1c(C)oc2nc(C)nc(N3CCN(c4ccccc4F)CC3)c12	·	·	?	·	14%[46.1 µM]	·
Cc1nc(NC(=O)c2ccccc2)sc1-c1csc(Nc2cccc(Cl)c2)n1	·	56	·	0%	·	19
O=C(CSc1nc2ccccc2o1)Nc1ccccc1	1%	30	42%	18%	7%	8.5*
COCCn1c(C)cc(C2=NNC(=NC3CC3)SC2)c1C	?	-37	1.3µM*	0.32µM*	0.32µM*	-16
CCCc1ccc(/C=C2\C(=O)c3ccccc3C(O)=C2C(=O)OCC)cc1	-23%	-3	·	·	·	20*
O=C(N/N=C/c1cn(-c2cccs2)nc1-c1ccccc1)c1ccccc1O	?	94*	20µM*	16µM*	13µM*	49*
COC(=O)[C@]1(C)CCC[C@@]2(C)C3CC[C@@]4(C)C[C@]3(CCC21)CC(=O)N4Cc1ccc(OC)cc1 (stereo partly drawn)	13µM*	·	?	·	·	·
COc1ccc(CNC(=O)CCCc2ccccc2)cc1	32%	11	-11%	-18%	5%	4
O=C(CSc1nnc(-c2ccccc2Cl)o1)N1CCCC1	-21%	73*	40%	?	2.8µM*	51*
Cc1ccsc1C(=O)NCCc1c[nH]c2ccccc12	-16%	73*	20%	4%[46.1 µM]	-7%[46.1 µM]	36*
Cc1ccc(NC(=O)N(Cc2ccco2)Cc2cc3cc(C)cc(C)c3nc2Cl)cc1	?	48*	·	0%	·	27*
Cc1ccc(S(=O)(=O)CC(=O)c2ccc3c(c2)OCCO3)cc1	6%	82*	41%	21%[46.1 µM]	10%[46.1 µM]	45*
COc1cc2ccccc2cc1C(=O)N1CCc2ccccc21	8.9µM*	·	18%	?	-23%	·
C=CCNc1nc(-c2ccc(Cl)cc2)cs1	?	130*	13%	-9%	11%	64*
CCSc1nc2sc3c(c2c(=O)n1-c1ccc(OC)cc1)CCN(C)C3	?	-13	-6%	?	5%	-2
CCn1nc(C)c(CN2CCCC(C(=O)c3cccc(OC(C)C)c3)C2)c1C (stereo not drawn)	8.9µM*	-24	?	·	·	-2
CN(CCc1ccccn1)Cc1ccc(Cl)cc1Cl	-4%	60	9%	9%	5%	17*
Clc1ccc(COc2ccccc2-c2ccnc3ncnn23)cc1	-5%	77*	70%	·	·	39*
CC1(CCc2ccccc2)NC(=O)N(CC(=O)Nc2ccccc2)C1=O (stereo not drawn)	7%	36	29%	14%	14%	16*
O=C(c1cc2ccccc2c(=O)o1)N1CCCc2ccccc21	-2%	50	19%	7%	2%	17*
C[C@H](CO)N1C[C@H](C)[C@@H](CN(C)C(=O)Nc2ccccc2)Oc2ncc(-c3ccc(C#N)cc3)cc2C1=O	·	·	66%	·	·	·
O=C(NCC(c1cccs1)N1CCOCC1)c1cc([N+](=O)[O-])cc([N+](=O)[O-])c1 (stereo not drawn)	-6%	2	-16%	-26%	-1%	18*
O=C(Nc1ccccc1)c1cc2ccccc2s1	?	·	9%	?	?	·

Compound activity: PubChem, National Center for Advancing Translational Sciences (NCATS)
